# Test results from the supplement of paper PMC12819154, “High-throughput peptide-centric local stability assay extends protein–ligand identification to membrane proteins, tissues and bacteria” (Nature Structural & Molecular Biology, 2025).
# Compound: CN[C@@H]1C[C@H]2O[C@@](C)([C@@H]1OC)n1c3ccccc3c3c4c(c5c6ccccc6n2c5c31)C(=O)NC4 [staurosporine]
# Test: log2 fold change of tryptic peptide abundance, ligand vs vehicle (limited proteolysis) (log2 ratio); higher = more trypsin-susceptible (destabilized)
# Conditions: ligand concentration: 20 uM; sample: mouse liver crude lysate; replicate design: treated separately
# Sequence of UniProt O89079 (O89079 whole entry): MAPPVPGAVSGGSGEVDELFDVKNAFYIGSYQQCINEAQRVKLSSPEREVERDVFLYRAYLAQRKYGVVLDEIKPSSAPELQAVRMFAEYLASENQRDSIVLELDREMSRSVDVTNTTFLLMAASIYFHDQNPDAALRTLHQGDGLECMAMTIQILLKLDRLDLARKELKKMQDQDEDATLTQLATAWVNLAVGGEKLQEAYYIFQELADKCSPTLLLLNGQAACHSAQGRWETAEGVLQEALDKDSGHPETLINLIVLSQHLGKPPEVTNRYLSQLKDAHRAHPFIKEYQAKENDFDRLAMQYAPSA
# Sequence of UniProt Q8VCR2 (Q8VCR2 whole entry): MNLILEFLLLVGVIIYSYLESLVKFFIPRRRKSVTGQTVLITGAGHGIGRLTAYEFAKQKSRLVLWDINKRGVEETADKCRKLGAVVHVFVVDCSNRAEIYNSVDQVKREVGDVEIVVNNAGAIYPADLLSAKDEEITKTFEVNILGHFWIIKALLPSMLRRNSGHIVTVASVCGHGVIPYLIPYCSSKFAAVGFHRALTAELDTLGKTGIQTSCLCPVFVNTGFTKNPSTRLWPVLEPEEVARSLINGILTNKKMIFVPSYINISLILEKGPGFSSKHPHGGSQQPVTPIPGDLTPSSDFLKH
# Sequence of UniProt Q3U3Q1 (Q3U3Q1 whole entry): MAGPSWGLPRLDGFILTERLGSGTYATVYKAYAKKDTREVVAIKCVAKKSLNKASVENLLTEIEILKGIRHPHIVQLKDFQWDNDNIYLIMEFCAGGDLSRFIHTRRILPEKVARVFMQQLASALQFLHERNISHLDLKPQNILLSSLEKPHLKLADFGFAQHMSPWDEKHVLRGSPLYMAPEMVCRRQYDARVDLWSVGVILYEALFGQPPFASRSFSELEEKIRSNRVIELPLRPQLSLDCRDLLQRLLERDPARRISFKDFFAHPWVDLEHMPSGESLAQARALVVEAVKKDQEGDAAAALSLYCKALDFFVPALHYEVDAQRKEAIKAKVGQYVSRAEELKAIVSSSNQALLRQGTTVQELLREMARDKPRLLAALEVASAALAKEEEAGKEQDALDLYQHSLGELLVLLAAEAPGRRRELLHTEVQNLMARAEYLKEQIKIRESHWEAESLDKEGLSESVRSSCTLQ
# Sequence of UniProt Q91VF2 (Q91VF2 whole entry): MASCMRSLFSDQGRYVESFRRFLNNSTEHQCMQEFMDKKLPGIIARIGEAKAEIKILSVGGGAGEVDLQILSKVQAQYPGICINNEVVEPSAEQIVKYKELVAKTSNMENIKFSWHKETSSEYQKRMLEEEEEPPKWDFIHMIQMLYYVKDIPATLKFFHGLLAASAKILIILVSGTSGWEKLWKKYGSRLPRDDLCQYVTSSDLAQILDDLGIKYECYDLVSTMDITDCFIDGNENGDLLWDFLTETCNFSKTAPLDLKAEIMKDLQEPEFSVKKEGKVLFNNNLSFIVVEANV
# Sequence of UniProt Q9JI11 (Q9JI11 whole entry): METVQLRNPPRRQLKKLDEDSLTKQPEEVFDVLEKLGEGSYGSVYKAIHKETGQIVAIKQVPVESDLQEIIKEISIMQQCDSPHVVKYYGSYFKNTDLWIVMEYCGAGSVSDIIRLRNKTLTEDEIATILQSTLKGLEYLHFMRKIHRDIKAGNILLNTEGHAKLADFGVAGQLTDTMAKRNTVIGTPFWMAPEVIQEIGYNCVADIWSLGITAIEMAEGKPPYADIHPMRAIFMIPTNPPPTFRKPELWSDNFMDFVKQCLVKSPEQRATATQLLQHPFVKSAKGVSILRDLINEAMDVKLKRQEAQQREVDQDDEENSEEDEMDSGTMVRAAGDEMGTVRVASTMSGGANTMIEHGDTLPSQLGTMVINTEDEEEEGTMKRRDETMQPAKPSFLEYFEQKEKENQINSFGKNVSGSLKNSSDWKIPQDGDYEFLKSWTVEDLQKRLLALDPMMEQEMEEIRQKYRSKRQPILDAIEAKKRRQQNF
# Sequence of UniProt P19157 (P19157 whole entry): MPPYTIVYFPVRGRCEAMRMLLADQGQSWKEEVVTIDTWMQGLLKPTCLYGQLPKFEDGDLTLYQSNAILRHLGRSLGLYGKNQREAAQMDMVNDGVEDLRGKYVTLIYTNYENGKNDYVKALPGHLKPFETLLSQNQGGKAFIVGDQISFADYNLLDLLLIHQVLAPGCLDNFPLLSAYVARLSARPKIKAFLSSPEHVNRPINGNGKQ
# Sequence of UniProt Q99JP0 (Q99JP0 whole entry): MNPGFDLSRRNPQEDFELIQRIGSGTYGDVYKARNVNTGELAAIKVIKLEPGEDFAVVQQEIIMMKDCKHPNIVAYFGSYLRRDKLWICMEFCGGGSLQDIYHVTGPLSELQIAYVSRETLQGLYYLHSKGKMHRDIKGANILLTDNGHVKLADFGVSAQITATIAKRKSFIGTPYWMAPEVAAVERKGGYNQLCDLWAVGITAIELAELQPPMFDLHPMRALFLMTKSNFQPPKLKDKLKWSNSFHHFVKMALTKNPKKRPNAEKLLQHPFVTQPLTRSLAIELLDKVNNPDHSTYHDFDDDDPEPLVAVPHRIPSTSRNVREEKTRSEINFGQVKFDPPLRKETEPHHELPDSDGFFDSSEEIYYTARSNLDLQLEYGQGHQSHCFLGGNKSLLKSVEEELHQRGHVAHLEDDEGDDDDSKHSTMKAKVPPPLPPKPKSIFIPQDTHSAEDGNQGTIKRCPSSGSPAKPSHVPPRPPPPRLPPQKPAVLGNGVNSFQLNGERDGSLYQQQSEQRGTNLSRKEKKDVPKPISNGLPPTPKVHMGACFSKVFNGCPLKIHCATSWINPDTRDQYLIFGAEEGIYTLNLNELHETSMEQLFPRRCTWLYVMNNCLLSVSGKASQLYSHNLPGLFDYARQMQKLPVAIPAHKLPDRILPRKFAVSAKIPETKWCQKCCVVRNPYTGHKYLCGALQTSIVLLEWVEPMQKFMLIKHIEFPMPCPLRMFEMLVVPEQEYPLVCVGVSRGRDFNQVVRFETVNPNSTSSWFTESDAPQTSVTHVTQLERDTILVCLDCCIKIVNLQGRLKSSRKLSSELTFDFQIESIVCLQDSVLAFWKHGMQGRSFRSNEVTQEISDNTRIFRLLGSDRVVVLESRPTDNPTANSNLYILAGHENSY
# Sequence of UniProt Q9QXX4 (Q9QXX4 whole entry): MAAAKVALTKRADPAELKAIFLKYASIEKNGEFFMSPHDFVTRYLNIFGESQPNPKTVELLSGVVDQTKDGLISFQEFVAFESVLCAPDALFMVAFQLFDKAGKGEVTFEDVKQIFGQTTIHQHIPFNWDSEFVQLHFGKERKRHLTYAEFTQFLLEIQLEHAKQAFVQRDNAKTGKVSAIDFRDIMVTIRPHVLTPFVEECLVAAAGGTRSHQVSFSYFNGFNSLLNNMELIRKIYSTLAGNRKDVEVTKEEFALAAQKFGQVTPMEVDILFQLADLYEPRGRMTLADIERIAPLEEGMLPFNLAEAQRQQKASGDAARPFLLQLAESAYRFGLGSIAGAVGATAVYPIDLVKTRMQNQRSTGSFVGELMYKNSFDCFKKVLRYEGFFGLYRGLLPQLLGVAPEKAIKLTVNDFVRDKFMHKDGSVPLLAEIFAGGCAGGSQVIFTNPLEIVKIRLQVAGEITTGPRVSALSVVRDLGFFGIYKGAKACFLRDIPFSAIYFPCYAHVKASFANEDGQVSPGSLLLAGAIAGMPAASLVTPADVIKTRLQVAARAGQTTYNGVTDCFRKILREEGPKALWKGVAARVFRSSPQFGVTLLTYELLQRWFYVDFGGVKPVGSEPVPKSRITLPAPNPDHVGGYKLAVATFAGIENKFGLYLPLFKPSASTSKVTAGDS
# Sequence of UniProt Q91V04 (Q91V04 whole entry): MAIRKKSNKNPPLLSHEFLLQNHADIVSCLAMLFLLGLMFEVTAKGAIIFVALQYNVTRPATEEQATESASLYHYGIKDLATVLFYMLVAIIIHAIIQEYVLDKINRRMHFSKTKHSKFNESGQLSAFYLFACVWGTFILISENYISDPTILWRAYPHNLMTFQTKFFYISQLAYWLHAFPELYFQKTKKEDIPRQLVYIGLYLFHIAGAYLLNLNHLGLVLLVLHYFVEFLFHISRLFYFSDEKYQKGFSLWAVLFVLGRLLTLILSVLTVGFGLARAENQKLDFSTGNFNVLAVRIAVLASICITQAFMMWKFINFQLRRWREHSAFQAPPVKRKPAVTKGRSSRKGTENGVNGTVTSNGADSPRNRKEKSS
# Sequence of UniProt Q8R123 (Q8R123 whole entry): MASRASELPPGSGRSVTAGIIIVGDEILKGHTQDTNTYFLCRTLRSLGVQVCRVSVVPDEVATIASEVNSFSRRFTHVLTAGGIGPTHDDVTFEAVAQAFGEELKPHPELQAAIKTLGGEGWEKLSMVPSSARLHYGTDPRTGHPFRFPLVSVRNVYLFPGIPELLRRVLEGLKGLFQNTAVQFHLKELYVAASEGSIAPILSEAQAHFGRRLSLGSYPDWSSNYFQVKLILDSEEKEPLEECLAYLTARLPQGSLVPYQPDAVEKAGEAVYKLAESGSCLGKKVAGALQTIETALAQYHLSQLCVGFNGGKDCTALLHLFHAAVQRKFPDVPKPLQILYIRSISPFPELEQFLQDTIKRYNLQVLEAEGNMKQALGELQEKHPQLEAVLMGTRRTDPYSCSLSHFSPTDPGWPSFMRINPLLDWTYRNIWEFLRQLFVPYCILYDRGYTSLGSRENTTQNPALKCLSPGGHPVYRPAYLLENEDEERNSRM
row,Target,log2 fold change
1,"UniProt Q8R123 (peptide sequence: LSMVPSSAR, peptide start residue: 125)",-0.276
2,"UniProt Q91VF2 (peptide sequence: TSNMENIK, peptide start residue: 105)",0.598
3,"UniProt Q3U3Q1 (peptide sequence: VIELPLRPQLSLDCR, peptide start residue: 230)",-2
4,"UniProt O89079 (peptide sequence: KYGVVLDEIKPSSAPELQAVR, peptide start residue: 65)",-0.856
5,"UniProt Q99JP0 (peptide sequence: NVNTGELAAIK, peptide start residue: 35)",-1.82
6,"UniProt P19157 (peptide sequence: AFLSSPEHVNRPINGNGK, peptide start residue: 192)",-0.521
7,"UniProt Q91V04 (peptide sequence: EHSAFQAPPVKR, peptide start residue: 325)",3.7
8,"UniProt Q9JI11 (peptide sequence: ATATQLLQHPFVK, peptide start residue: 270)",-3.07
9,"UniProt Q8VCR2 (peptide sequence: ALLPSMLR, peptide start residue: 154)",-0.279
10,"UniProt Q9QXX4 (peptide sequence: AGQTTYNGVTDCFRK, peptide start residue: 555)",0.466
